Measured values as given in the supplement of paper PMC3334620.
Over roughly 33,000 sequences, “E-score (-0.5 to 0.5)” has its median near -0.012; the highest 2% begin near 0.29. Many of the other results were omitted from the sample, so the highest values are more common in it than they were.

What follows are sequences tested against T1, Ybr033w (UniProt P38073) (assay: PBM E-score (8-mer binding enrichment) (E-score (-0.5 to 0.5)); higher = stronger / more preferred TF binding). Conditions: protein concentration: 200 nM; construct: GST-full length.
T1 sequence: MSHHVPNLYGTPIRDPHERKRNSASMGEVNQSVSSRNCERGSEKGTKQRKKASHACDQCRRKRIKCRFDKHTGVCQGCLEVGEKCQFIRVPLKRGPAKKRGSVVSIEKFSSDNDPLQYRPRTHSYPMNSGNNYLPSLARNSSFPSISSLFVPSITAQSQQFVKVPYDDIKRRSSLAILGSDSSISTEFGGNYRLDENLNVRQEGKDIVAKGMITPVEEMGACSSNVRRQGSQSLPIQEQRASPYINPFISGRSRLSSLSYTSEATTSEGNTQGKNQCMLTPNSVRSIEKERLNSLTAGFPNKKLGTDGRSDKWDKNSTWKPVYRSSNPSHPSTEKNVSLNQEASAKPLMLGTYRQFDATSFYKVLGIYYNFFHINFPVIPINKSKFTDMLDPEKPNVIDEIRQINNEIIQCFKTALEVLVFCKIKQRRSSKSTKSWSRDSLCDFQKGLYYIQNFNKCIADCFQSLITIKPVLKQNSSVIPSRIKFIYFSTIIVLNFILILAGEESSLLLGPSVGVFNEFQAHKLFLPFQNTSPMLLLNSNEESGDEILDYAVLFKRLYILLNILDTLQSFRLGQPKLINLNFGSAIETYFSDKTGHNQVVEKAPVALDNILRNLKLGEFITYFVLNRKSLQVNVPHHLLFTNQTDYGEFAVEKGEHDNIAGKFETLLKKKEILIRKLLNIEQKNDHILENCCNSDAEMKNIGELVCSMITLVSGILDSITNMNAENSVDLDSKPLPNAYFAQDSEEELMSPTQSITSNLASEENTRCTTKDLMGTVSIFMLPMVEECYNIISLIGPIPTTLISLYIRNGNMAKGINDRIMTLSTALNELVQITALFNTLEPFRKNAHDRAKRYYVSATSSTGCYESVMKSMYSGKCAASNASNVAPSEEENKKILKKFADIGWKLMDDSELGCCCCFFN
Procedure, shortened: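 Universal all-10-mer Agilent arrays, double-stranded by primer extension on fresh or once-stripped slides, were probed with about 100-200 nM GST-tagged yeast transcription factors made by PURExpress. Fluorescent anti-GST detected bound protein, and masliner normalised the scans. E-scores from the Universal PBM Analysis Suite were given to each ungapped eight-base word pooled with its reverse complement.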

Sequence	PBM E-score
CTCTATTA	0.152
ATACTTTA	0.23
CAGGCAAC	-0.0967
AAATATGG	0.12
AGTATACA	0.185
CCTGCCCG	-0.354
CATCTTCC	0.0897
ATCTACGC	0.0459
CATATGCA	0.0648
GAAAACAA	0.115
AATCAAGC	0.0885
ACGGGCTA	-0.252
CAGATTAA	0.291
CACCAACC	-0.105
AGCAATGA	0.13
AGAGTAAG	0.126
CTCACTTA	0.0375
AATATAAT	0.236
AAACTCAT	0.274
GAGTTAAA	0.0599
ATATCTTG	0.288
AATATATA	0.277
CTGGATAC	-0.107
ACGCGCGC	-0.0247
GTGCGGTA	-0.0389
GAAGAACA	0.353

Sequence	PBM E-score
AAAATTTA	0.269
AATATTCC	0.45
GAATAACC	0.113
CTTTGTGC	-0.00737
ATAGTAAT	0.346
AGTATAAA	0.266
CCCCAAGA	-0.0572
AACCACAT	0.00349
TAATTCTA	0.288
CATTCGCG	0.0443
ACCAAGCG	-0.0846
CGGTTCTA	0.0953
ATAATGAA	0.331
AAAATAGC	-0.0427
GAGATTAA	0.182
GAATCCGA	-0.108
GATCTTCC	0.33
AACTCAAT	0.0866
TATTTCGA	0.357
CATGATTC	-0.131
ATATATTC	0.326
GCTATTAA	0.201
AACTCTCT	0.0664
CATAATTA	0.284
GAAGAGCC	-0.13
AGATAAAC	0.216

Sequence	PBM E-score
CGGTATGA	0.0788
CACCGACG	-0.0189
ATAGCGCA	0.0412
AGATGCAG	0.0243
CATAAATC	0.146
AGAGTAGG	0.0322
GGGGCCAA	-0.123
TGTTCTAA	0.181
TTATTCAA	0.253
AATAACCC	0.203
GATAAAAC	0.323
AATCAAAA	0.225
ACGTTACT	0.0376
TAGGCTGA	-0.0515
GAGTAATA	0.334
GTAGATAA	0.333
ACTTAGCA	0.00122
CAAAAATG	0.157
AGCAATAG	0.0737
ATATTCTG	0.157
AGCCCACG	-0.202
ACGGATCA	0.236
GAAGGCTA	0.0975
AGCATACG	-0.0246
ATAGTAAC	0.116
AATAAACT	0.221

Sequence	PBM E-score
ATTAACAA	0.382
GAACTTCC	0.16
GACTTTAC	0.03
AATAGTAG	0.201
CGGTTGCA	-0.122
ATATTAAG	0.285
ATACTTTC	0.177
AATTCCGT	0.312
AAGTCCAC	-0.0692
GATAATTA	0.361
GAAATCTC	-0.0338
GGATTATA	0.244
AACCTCGG	0.0447
GAAAGCCA	-0.136
AGATCTGA	-0.108
GACGGAAA	0.227
AGATTAAT	0.284
TAAAGGAA	0.162
TATTACAA	0.307
GTGCGCAC	0.0505
ACAAATTA	0.328
ACATGTTC	0.0642
AATGCATG	0.0293
CCGATTAG	-0.131
TCGGAAAA	0.424
CGATAAAC	-0.148

Sequence	PBM E-score
AGAACAAC	0.0473
ATGACAAG	-0.0461
AATTTTCC	0.468
GAATTCAA	0.177
AAAATCCA	0.339
CTATTAAC	0.268
AAAGATCC	0.3
TGATCAAA	0.076
CAGACGAG	-0.108
TGACTAAA	0.0305
ATGGAATC	0.198
AAAGAGCC	-0.112
AAAGCTCT	-0.262
AAAAATAT	0.349
GAAATATC	0.231
CGGCCATA	-0.17
CAAGCCAG	-0.0473
GGATATTA	0.144
ACTTATAA	0.305
AAGCAACA	0.117
CCCATCCA	-0.158
AAAGATCA	0.173
CATTGAAG	-0.0671
ACGGAAGT	0.0483
CGAGGCAC	-0.109
CGAATATA	0.156

Sequence	PBM E-score
GACTCCCA	-0.305
ATTCCGGA	0.387
AATTAAAG	0.217
TAGACGCA	-0.0494
CAACAATC	0.256
AGTGGAAA	0.146
TAGATTGA	0.233
AATCTTAC	0.137
AAAAAATC	0.248
CTTGCATC	-0.144
AACAAACC	0.105
CTTGCTGA	0.0188
TCGTCCAA	0.0311
TTGATAAA	0.368
CCTAAATA	0.118
GAGACCAA	0.0622
CCGCTGCC	-0.418
GTTCCGAA	0.29
CGTAATTC	0.0565
GACTTATC	-0.152
CAATATTC	0.219
GATTGTAC	0.0766
AACTTAAT	0.314
AATGATGT	0.17
CAGATCGC	-0.164
CCGTCGCC	-0.247

Sequence	PBM E-score
AAATGATC	0.328
GAAAATCC	0.308
CAATTTTA	0.217
GTACCACA	0.121
ATAATTTG	0.35
AACTTCCC	0.00652
AAAATTAT	0.358
CATGGAAG	0.204
GGATTAAA	0.341
ATAGGTAG	0.0525
GTCGGCCA	-0.277
CCTTGGCC	-0.318
ATCCGCTC	-0.102
AACTTAAG	0.0775
CAATAAAA	0.225
ATTAAAAC	0.272
ATAATAAC	0.159
GAAATTGC	0.0471
AATACAAA	0.302
AAGAAATT	0.281
